Tau fibril FP: tau fibrillization inhibition (FP) | P10636 | K18 P301L tau heparin fibrillization, Alexa594 FP, 6 h | Potency, µM (doses to about 57.7 µM), usual class: inhibitors | 0.39% of 280,000 active; further: nearly all actives have a fitted effect of over 55% in size
Target sequence (P10636 561-689 P618L limits assumed): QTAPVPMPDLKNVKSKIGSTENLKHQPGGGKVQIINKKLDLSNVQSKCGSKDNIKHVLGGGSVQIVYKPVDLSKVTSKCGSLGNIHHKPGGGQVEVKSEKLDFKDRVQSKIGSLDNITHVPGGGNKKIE
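Heparin (20 uM) drove fibril formation of recombinant tau K18 P301L, 15 uM unlabeled with 0.24 uM Alexa 594 label, for 6 hr at 37 C in 100 mM sodium acetate pH 7. Fluorescence polarization (555/632 nm) read 1 hr after 30 uM ThT.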
TR SRC2 fluor cs: alters Texas Red total fluorescence, flagging assay interference; 0.29% of 280,000 active; Potency, µM (top dose mostly 106 µM); TRb/SRC2 Texas Red total fluorescence interference; active means well fitted curve in either direction with a large enough effect; inconclusive means small, poorly fitted or top-dose-only effect
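Flags fluorescent or light-absorbing compounds by total fluorescence, S + 2P, at 555 nm excitation and 632 nm emission. Mixture: 20 nM Texas Red SRC2 peptide, 0.6 uM human TRb LBD, 1 uM T3, 5% DMSO; compound exposure 5 h at ambient temperature.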
Tau fluor counter: counter-screen for tau fibril formation inhibitors. Potency, µM (doses to about 57.7 µM). tau K18 P301L Alexa594 fluorescence, heparin fibrillization. AID 1463. 0.93% of 280,000 active; further: nearly all actives have a fitted effect of over 55% in size
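Human K18 P301L tau (15 uM unlabeled plus 0.24 uM Alexa 594-labeled, final) in 100 mM sodium acetate pH 7 was mixed with compound and 20 uM heparin and incubated 6 hr at 37 C.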
TRb SRC2 PPI: disrupts binding of human TR beta to SRC2. P10828. TRbeta-SRC2 peptide binding, fluorescence polarization; receptor liganded with 1 µM T3. AID 1469. 0.065% of 280,000 active. Potency, µM (highest dose often 106 µM), actives largely listed as inhibitors; further: nearly all actives have a fitted effect of over 50% in size
Target sequence (P10828 whole entry, looked up): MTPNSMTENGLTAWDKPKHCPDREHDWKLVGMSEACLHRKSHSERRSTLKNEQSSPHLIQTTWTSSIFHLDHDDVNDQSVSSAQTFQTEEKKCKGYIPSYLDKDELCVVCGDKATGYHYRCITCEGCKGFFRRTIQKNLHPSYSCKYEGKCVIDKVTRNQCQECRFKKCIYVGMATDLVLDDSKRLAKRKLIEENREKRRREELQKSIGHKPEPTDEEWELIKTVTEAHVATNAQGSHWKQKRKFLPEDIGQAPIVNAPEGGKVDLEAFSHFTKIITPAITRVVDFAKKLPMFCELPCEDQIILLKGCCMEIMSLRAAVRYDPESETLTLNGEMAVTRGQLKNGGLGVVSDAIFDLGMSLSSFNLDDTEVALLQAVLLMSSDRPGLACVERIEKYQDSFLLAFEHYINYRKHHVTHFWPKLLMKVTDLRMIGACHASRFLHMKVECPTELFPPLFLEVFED
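Compounds were added to 0.6 uM TRb ligand-binding domain and 20 nM Texas Red-labeled SRC2 peptide in Tris buffer containing 1 uM T3, incubated 5 hr at ambient temperature, then read by fluorescence polarization.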
Tau fibril ThT: inhibitors of human tau fibril formation, thioflavin T binding | recombinant tau K18 P301L (four-repeat tau fragment), heparin-induced fibrillization, ThT fluorescence | Potency, µM (series often up to 57.4 µM), usual class: inhibitors | 2.1% of 270,000 active | AID 1460; further: nearly all actives have a fitted effect of over 55% in size
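Tau K18 P301L fragment (15 uM unlabeled plus 0.24 uM Alexa 594-labeled) in 100 mM sodium acetate pH 7 with compound, fibrillization induced by 20 uM heparin for 6 hr at 37 C. Thioflavin T (30 uM) added, fluorescence read after 1 hr (ex 450, em 510 nm).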
Each line names hits and unclear results; the compound was inactive in the other large screens; [ ] = remark or other dose. Sampled rows, rich in hits. Any-hit rate of the full collection: about 3.1%. Unless noted, the call rests on the fitted dose curve; in most records, active means well fitted curve in the direction sought with a large enough effect; inconclusive means small, poorly fitted or top-dose-only effect, or another doubt; inactive means no such curve, though single readings can be large; an effect the other way counts as inactive or inconclusive.

CCN1C(C)=C(C(=O)OC)C(c2ccccc2)N2C(=O)[C@](O)(C(=O)OC)CC(C#N)=C12 (stereo not given in full)	none
O=[N+]([O-])c1ccc(/C=N/n2cnc3ccccc32)s1	Tau fluor counter 25.1µM[quencher], Tau fibril ThT 14.1µM
COCC(=O)NCCSc1c(C)[nH]c2ccccc12	none
Cc1ccc(CNC(=O)c2ccc3c(=O)[nH]c4c(C(=O)NCC5CCCO5)sc(=S)n4c3c2)cc1 (stereo not given)	Tau fluor counter inconclusive, Tau fibril ThT 8.9µM
O=C(Oc1ccc(Br)cc1C(=S)N1CCCCC1)c1cc([N+](=O)[O-])cc([N+](=O)[O-])c1	Tau fluor counter 22µM[quencher], Tau fibril ThT inconclusive
CC(=O)/C(=C/c1ccc(N(C)C)cc1)C(=O)c1ccccc1	Tau fluor counter inconclusive, Tau fibril ThT 18µM
Cc1ccc(/C=C2/SC(=O)NC2=S)o1	Tau fibril FP 10µM, Tau fluor counter inconclusive, Tau fibril ThT 4.5µM
COc1ccc(NC(=O)C2CCN(c3cc(C)nc4c(-c5ccc(Cl)cc5)c(C)nn34)CC2)cc1	none
CC(=O)/C=C(\C)N=Nc1c(O)[nH]c2ccccc12	Tau fibril ThT 7.9µM
Cc1c(Cl)sn(-c2ccc(Cl)cc2)c1=O	Tau fibril FP inconclusive, Tau fibril ThT 14.1µM
N#C/C(=C\c1ccc(Cl)cc1)c1nc(-c2cc3c(ccc4ccccc43)oc2=O)cs1	none
CSc1nnc(C)c(/C=C/Nc2ccc(F)cc2F)n1	Tau fibril ThT 25µM
O=C(Nc1cccc(Cl)c1Cl)c1cc(S(=O)(=O)N2CCC3(CC2)OCCO3)ccc1F	Tau fibril FP inconclusive, Tau fluor counter inconclusive
O=C(Cn1c(=O)nc(-c2ccccc2)c2cc(Cl)ccc21)N1CCN(c2ccccc2F)CC1	Tau fibril ThT inconclusive
O=C(NNc1ccc(C(F)(F)F)cc1[N+](=O)[O-])c1ccc(NS(=O)(=O)c2ccc(F)cc2)cc1	Tau fibril FP inconclusive, Tau fluor counter 11µM[quencher], Tau fibril ThT 14µM
COc1ccc(NCc2cc3cc4c(cc3n(CC(=O)Nc3ccc(C)cc3)c2=O)OCO4)cc1	Tau fibril FP inconclusive, Tau fluor counter 22µM[quencher]
COc1ccc(C2/C=C\CN(S(=O)(=O)CC34CCC(CC3=O)C4(C)C)CC(=O)N2Cc2ccc(F)cc2)cc1 (stereo not given)	none (no result: Tau fibril FP, Tau fluor counter, Tau fibril ThT)
Nc1nc(Nc2ccccc2F)sc1C(=O)c1ccc(Cl)cc1	Tau fluor counter 15.8µM[quencher], Tau fibril ThT 25.1µM
COc1ccc(-n2c(C)nc3cc(C(=O)NC4CCCCCC4)ccc32)cc1	TR SRC2 fluor cs inconclusive
O=C1N=c2ccccc2=C1c1sc(Nc2ccc(O)cc2)nc1O	Tau fluor counter 14µM[quencher], Tau fibril ThT 2.2µM
COc1ccc(Nc2nc(Nc3ccc(OC)cc3)nc(SC3=NCCS3)n2)cc1	Tau fluor counter 14µM[quencher], Tau fibril ThT inconclusive
Cc1ccc(OCC(=O)Nc2ccc3nc(Nc4cccc(Cl)c4)cc(C)c3c2)cc1	Tau fluor counter inconclusive
COc1ccc(-c2cn[nH]c2-c2ccc(OCc3ccccc3F)cc2O)cc1OC	Tau fibril FP inconclusive, Tau fluor counter 13µM[quencher]
COC(=O)Cn1c(=O)c2c(n(Cc3ccccc3)c1=O)N/C(=C/c1ccc(Br)cc1)C2=O	Tau fluor counter inconclusive, Tau fibril ThT 16µM
CCCOc1ccc(N2C(=O)CC(N(CCc3ccc(OC)c(OC)c3)C(=S)Nc3ccccc3)C2=O)cc1 (stereo not given)	TR SRC2 fluor cs 0.501µM[quencher], TRb SRC2 PPI inconclusive
CC1(C)OC[C@@H]2O[C@@]3(C(=O)O)OC(C)(C)O[C@H]3[C@@H]2O1	none (no result: Tau fibril FP, Tau fluor counter, Tau fibril ThT)
CC(C)(C)c1cc(=O)n(-c2ccccc2)[nH]1	Tau fibril FP inconclusive, Tau fibril ThT 40µM
COc1ccccc1CCNC(=O)Nc1cccc([N+](=O)[O-])c1	Tau fluor counter inconclusive
Cc1[nH][nH]c(=O)c1C(c1ccc(-c2ccc(F)cc2)o1)c1c(C)[nH][nH]c1=O	Tau fibril FP inconclusive, TRb SRC2 PPI inconclusive, Tau fibril ThT 7.9µM
N#C/C(=C\c1ccc(-c2ccccc2[N+](=O)[O-])o1)C(N)=O	none
Cc1ccc(-c2nc3ccccc3[nH]2)cc1NC(=O)COc1ccccc1[N+](=O)[O-]	Tau fibril FP inconclusive, Tau fibril ThT inconclusive
O=C(CNc1cccc2ccccc12)N/N=C/C=C/c1ccco1	Tau fluor counter 16µM[quencher], Tau fibril ThT inconclusive
CCOc1cc(/C=C2\CCC/C(=C\c3cc(Cl)c(O)c(OCC)c3)C2=O)cc(Cl)c1O	Tau fibril FP inconclusive, Tau fluor counter inconclusive, Tau fibril ThT 8.9µM
CSc1cccc(NC(=O)C2CCN(S(=O)(=O)c3ccc4[nH]c5c(c4c3)CCCCC5)CC2)c1	Tau fluor counter inconclusive
CCn1c2ccccc2c2cc(/C=N/NC(=O)c3ccc(O)cc3)ccc21	Tau fibril FP inconclusive, Tau fluor counter 10µM[quencher], Tau fibril ThT inconclusive
CC(C)c1ccc(CN(Cc2ccco2)c2cnc(S(C)(=O)=O)nc2C(=O)Nc2ccccc2)cc1	none
O=C(O)CCNc1cc2ccccc2cc1C(=O)O	Tau fibril FP inconclusive, Tau fibril ThT 15.8µM
Nc1ccc(Cc2ccc(N)c(O)c2)cc1O	Tau fibril FP inconclusive, Tau fluor counter inconclusive, Tau fibril ThT 14µM
O=C(Nc1ccc(Nc2ccccc2)cc1)C(Cl)(Cl)Cl	Tau fluor counter 7.9µM[quencher], Tau fibril ThT inconclusive
Cc1ccccc1NC(=S)NCc1ccc2[nH]c3c(c2c1)CCCC3	none
Cc1nnc(SCC(=O)NCc2ccc(N(C)C)cc2)c2nn(-c3ccccc3)c(C)c12	Tau fibril ThT inconclusive
CN(C)c1ccc(-c2nc(-c3cccs3)c(-c3cccs3)[nH]2)cc1	Tau fluor counter 10µM[quencher], Tau fibril ThT inconclusive
CCOc1ccc(N=Nc2c(=O)[nH]n3c(C)cc(C)nc23)cc1	Tau fibril ThT 12.6µM
CCOC(=O)c1c(C)oc2ncnc(NCCCN3CCN(c4cc(C)ccc4C)CC3)c12	Tau fibril ThT inconclusive
CCOc1ccc(/C=C/c2nc(C#N)c(NCc3ccc(OC)cc3)o2)cc1	none
CC(=O)Nc1ccc(S(=O)(=O)/N=C2\C(=O)c3ccccc3C([O-])=C2n2cc[n+](-c3ccccn3)c2)cc1	Tau fibril FP inconclusive, Tau fluor counter 14.1µM[quencher], Tau fibril ThT 12.6µM
CC1(C)OCC(CSC2=C(SCC3COC(C)(C)O3)C(=O)c3ncccc3C2=O)O1 (stereo not given)	Tau fibril FP 1.8µM, Tau fluor counter inconclusive, Tau fibril ThT 1µM
COc1ccc(-c2cc3ncc(C(=O)c4cc([N+](=O)[O-])ccc4O)cn3n2)cc1	Tau fibril ThT 7.08µM
CCOc1ccc2c(c1)C(C)=CC(C)(C)N2C(=O)Nc1ccccc1	Tau fibril FP inconclusive, Tau fluor counter inconclusive, TRb SRC2 PPI inconclusive, Tau fibril ThT 28.2µM
COC(=O)c1ccccc1NC(=O)C1=C(C)C(=O)OC12CCC(C)CC2 (stereo not given)	none
CC(=O)NC/C(C)=N\Nc1ccc([N+](=O)[O-])cc1	Tau fibril ThT 16µM
COc1cccc(-n2ccnc2SCC(=O)Nc2c(C)cc(C)cc2C)c1	none
Cn1c(=O)c(Nc2ccc(O)cc2)c2c3c(cccc31)C(=O)c1ccccc1-2	Tau fibril FP inconclusive, Tau fluor counter 14µM[quencher], Tau fibril ThT 7.9µM
O=S(=O)(c1cccs1)N1CN(Cc2ccco2)c2nc3ccccc3nc21	Tau fibril FP inconclusive, TR SRC2 fluor cs inconclusive, Tau fluor counter inconclusive, TRb SRC2 PPI inconclusive, Tau fibril ThT 22µM
Cc1cc(NS(=O)(=O)c2ccc(Nc3nc(-c4sc(NC(=O)c5ccccc5)nc4C)cs3)cc2)no1	Tau fluor counter 16µM[quencher], Tau fibril ThT 20µM
